Test in all cases: PBM binding z-score (relative to random genomic background probes); higher = stronger binding; sequences stand for … in GC…GCGATTGACAGCGTAGAATGAAGG
Experiment [1] deals with FXR:RXRa (NR concentration 270 nM, RXRa partner concentration 90 nM). The procedure, abridged: (§1)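 On custom Agilent 4×180K arrays, double-stranded probes with 34-nt variable regions carried direct-repeat seeds, single-nucleotide variants, half-site ablations or random human genomic background. Ligand-free nuclear receptor dimers were applied for 1 h, and binding was read with antibodies against each partner (one per run). Binding z-scores come from regression-normalized fluorescence, with the random background probes as reference.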

The subject of experiment [2] is LXRa:RXRa (NR concentration 270 nM, RXRa partner concentration 90 nM). The method in brief: as §1
Experiment [3] deals with LXRa homodimer (NR concentration 270 nM). The method in brief: as §1
Experiment [4] has as its system LXRb:RXRa (NR concentration 270 nM, RXRa partner concentration 90 nM). The method in brief: as §1
Experiment [5] deals with LXRb homodimer (NR concentration 270 nM). The method in brief:
as §1

The subject of experiment [6] is PPARa:RXRa (NR concentration 270 nM, RXRa partner concentration 90 nM). The method in brief: as §1
Experiment [7] deals with PPARg:RXRa (NR concentration 180 nM, RXRa partner concentration 90 nM). The method in brief:
as §1

For experiment [8], the system named is PPARg:RXRa 270nM:90nM, anti-RXR (NR concentration 270 nM, RXRa partner concentration 90 nM). The method in brief:
as §1

Experiment [9] relates to PPARg:RXRa 30nM:10nM, anti-RXR (NR concentration 30 nM, RXRa partner concentration 10 nM). The method in brief:
as §1

Experiment [10] relates to PPARg:RXRa 90nM:30nM, anti-RXR (NR concentration 90 nM, RXRa partner concentration 30 nM). The method in brief:
as §1

The values that follow come from the supplement of paper PMC6555819.

With TCTTGTAGATCAAGCAGGTTTAGAAAGCCTGAGT, the PBM binding z-score in experiment [1] is 0.0311; in experiment [2], 0.0459; in experiment [3], -0.387; in [4], -0.134; in experiment [5] it was -0.464; in [6] it was 0.137. Moreover, the PBM binding z-score in experiment [7] was -0.639; in [8], 0.91; in experiment [9], 2.24; in [10] it was 1.35.
Turning to GCTACTGGGGCAAAGCAGGTTACCATAAGGTTGG, the PBM binding z-score in experiment [1] was 0.552; in experiment [2], 0.174; in [3], -0.316; in [4] it was 0.4; in experiment [5], -0.276; in experiment [6], 2.24. The PBM binding z-score in experiment [7] is 2.37; in experiment [8], 2.63; in experiment [9] it was 0.398; in experiment [10], 1.52.
Turning to ATCTCTAGCTAACAAGTTCAGTGAAAGAGAGGAC, the PBM binding z-score in experiment [1] was 0.604; in experiment [2] it was 0.71; in experiment [3] it was 0.538; in experiment [4], 0.504; in experiment [5], 0.838; in experiment [6], 0.381. Also, the PBM binding z-score in experiment [7] was 0.2; in [8] it was -0.0606; in [9] it was 0.335; in experiment [10], 0.17.
As for CGAACTAGGTCATTGACTGGACAGTGAATAGTAA, the PBM binding z-score in [1] was 4.77; in experiment [2] it was 2.75; in experiment [3], 0.235; in experiment [4], 1.83; in experiment [5], -0.381; in [6], 4.74. Besides, the PBM binding z-score in experiment [7] stood at 7.36; in experiment [8], 6.43; in experiment [9] it was 3.34; in experiment [10] it was 5.78.
Take CATACAGGGTCAGCTAGGCCCGAGTAGGGACGGC: the PBM binding z-score was 4.65 in experiment [1]; 3 in experiment [2]; -0.329 in experiment [3]; 1.95 in [4]; 0.134 in experiment [5]; 4.15 in experiment [6]. Further, the PBM binding z-score in [7] was found to be 2.95; in experiment [8], 2.99; in experiment [9] it was 0.725; in experiment [10] it was 1.72.
In the case of GATACAGGGTCAGCTAGAGGCTAGAGTATGGAAA, the PBM binding z-score was 4.9 in experiment [1]; 2.5 in experiment [2]; -0.262 in experiment [3]; 2.16 in [4]; -0.533 in experiment [5]; 4.51 in [6]. Further, the PBM binding z-score in experiment [7] was 3.64; in experiment [8], 3.06; in [9] it was 0.467; in experiment [10], 1.89.
For TGGATGAGGTTAAAGATCAGGGAACGTGGCGTCG, the PBM binding z-score in [1] was found to be 3.69; in experiment [2] it was 2.74; in [3], 0.085; in experiment [4] it was 2.45; in [5] it was 1.54; in [6], 4.13. For the same sequence, the PBM binding z-score in [7] worked out at 3.75; in experiment [8], 4.84; in experiment [9], 3.49; in experiment [10], 4.98.
On to CCTATTAGTTGACCACAAGGGCAACCGAAGCTCG, for which the PBM binding z-score in [1] was found to be 0.713; in experiment [2] it was 0.65; in experiment [3] it was 0.493; in [4], 0.591; in experiment [5] it was 0.786; in experiment [6], 0.698. Moreover, the PBM binding z-score in [7] is 0.53; in experiment [8], 0.203; in [9], 0.1; in experiment [10], 0.256.
In the case of ACAGACAGGTGAATGAAGGTAACTCAGCTGGACG, the PBM binding z-score in [1] is 0.255; in [2] it was -0.0154; in experiment [3], -0.43; in experiment [4], -0.273; in experiment [5] it was -0.569; in experiment [6], 0.447. For the same sequence, the PBM binding z-score in experiment [7] was 0.97; in experiment [8], 0.258; in experiment [9], 0.0803; in experiment [10] it was 0.0876.
As to ACTAGTTGGACAGCTGAGGTCACACACAATTCGG, the PBM binding z-score amounted to 3.1 in experiment [1]; 2.78 in experiment [2]; 1.59 in [3]; 3.3 in experiment [4]; 0.683 in experiment [5]; 3.53 in experiment [6]. Further, the PBM binding z-score in experiment [7] is 1.65; in experiment [8] it was 1.76; in [9], 0.342; in experiment [10], 1.41.
In the case of CCTATTAGTTGACCATCAGGGCAACCGAAGCTCG, the PBM binding z-score in experiment [1] was determined as 0.442; in [2] it was 0.292; in experiment [3], 0.822; in experiment [4], 0.105; in experiment [5], 0.434; in [6], 0.136. Besides, the PBM binding z-score in experiment [7] is 0.185; in [8], 0.164; in [9], -0.404; in experiment [10], 0.121.
In the case of TCTGCTAGGTCAGTTGGTAAGCTAACGAGCTGCC, the PBM binding z-score was 0.91 in experiment [1]; 0.626 in experiment [2]; -1.01 in experiment [3]; 0.157 in experiment [4]; 0.503 in experiment [5]; 0.96 in experiment [6]. The PBM binding z-score in experiment [7] was 0.118; in experiment [8], 1.28; in experiment [9], 1.04; in [10], 1.18.
For the sequence AGAATGAGGTTAAGAACAGGGAAACAGAATACAT, the PBM binding z-score in experiment [1] came to 2.13; in [2], 1.7; in experiment [3], 0.291; in experiment [4], 1.87; in experiment [5], 0.264; in [6] it was 3.18. For the same sequence, the PBM binding z-score in experiment [7] was found to be 2.15; in experiment [8], 2.05; in experiment [9], 0.811; in experiment [10] it was 1.34.
